Measurements from article PMC5836133, “The intracellular immune receptor Rx1 regulates the DNA-binding activity of a Golden2-like transcription factor”.
The full ranking holds about 16,000 sequences; the median of “e-score” is about -0.044, and the highest 2% start at about 0.38. The sample holds the highest values, similar sequences and a random draw of the others, so the mix is not that of the screen.

Molecular target: T1, GST-NbGlk1(82-244) (Nicotiana benthamiana)
T1 chain: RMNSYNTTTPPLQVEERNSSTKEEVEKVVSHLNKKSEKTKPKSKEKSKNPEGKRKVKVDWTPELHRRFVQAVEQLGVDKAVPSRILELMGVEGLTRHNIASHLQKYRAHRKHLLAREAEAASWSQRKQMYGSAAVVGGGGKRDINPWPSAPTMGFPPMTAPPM
Experiment: protein-binding microarray; NbGlk1 is a Golden2-like transcription factor of Nicotiana benthamiana; high values mean tight binding
Conditions: protein: recombinant; tags: GST (pTH6838); dsDNA, one strand shown

| Sequence | binding signal |
| --- | --- |
| ATCAGATC | 0.35 ± 0.0204 E-score |
| ATATACGA | 0.236 ± 0.0113 E-score |
| ATGGAAAT | 0.335 ± 0.0407 E-score |
| AGATTTGG | 0.394 ± 0.0453 E-score |
| AGGATTAC | 0.449 ± 0.00837 E-score |
| ATATCCGC | 0.4112 ± 0.0033 E-score |
| ATTCCACG | 0.222 ± 0.06 E-score |
| AGAGAATA | 0.243 ± 0.0561 E-score |
| ATAGTAGA | 0.201 ± 0.11 E-score |
| ACATGTGA | 0.201 ± 0.017 E-score |
| ATTGAAAA | 0.214 ± 0.0168 E-score |
| AGATTGCA | 0.4641 ± 0.00231 E-score |
| ATTCTGCG | 0.217 ± 0.0166 E-score |
| ATAATCAA | 0.216 ± 0.00752 E-score |
| ACGATTTG | 0.264 ± 0.0306 E-score |
| AAATCCTC | 0.414 ± 0.051 E-score |
| AAAGATTT | 0.427 ± 0.00822 E-score |
| ATTCGCTC | 0.231 ± 0.0553 E-score |
| AACGGATT | 0.392 ± 0.0181 E-score |
| AATCTCGC | 0.411 ± 0.0281 E-score |
| AATCGTTG | 0.203 ± 0.0845 E-score |
| AATCCAAT | 0.408 ± 0.0114 E-score |
| CACTGATA | 0.208 ± 0.181 E-score |
| ATTGCATG | 0.221 ± 0.0421 E-score |
| ATCCGCAT | 0.272 ± 0.0412 E-score |

| Sequence | binding signal |
| --- | --- |
| ATCGTAAC | 0.244 ± 0.00995 E-score |
| AATCGCAA | 0.359 ± 0.0518 E-score |
| ATCGCGAC | 0.287 ± 0.126 E-score |
| ATAACGTA | 0.205 ± 0.0524 E-score |
| AAATTTGC | 0.224 ± 0.0355 E-score |
| ATCTCCAA | 0.342 ± 0.0598 E-score |
| AAATCCCA | 0.4 ± 0.00412 E-score |
| ATAAAAAT | 0.292 ± 0.0292 E-score |
| AGAATCTA | 0.48 ± 0.00879 E-score |
| ATTACCAC | 0.255 ± 0.0899 E-score |
| AGATCGGA | 0.277 ± 0.0345 E-score |
| AAATTCGG | 0.227 ± 0.0723 E-score |
| ATTACATA | 0.267 ± 0.0926 E-score |
| AGGATCTG | 0.337 ± 0.025 E-score |
| AATCTTGC | 0.3479 ± 0.00119 E-score |
| AATTAGAT | 0.224 ± 0.00637 E-score |
| CAATCCGG | 0.328 ± 0.0049 E-score |
| ATTTCGGC | 0.283 ± 0.0422 E-score |
| ATATCGTA | 0.364 ± 0.049 E-score |
| AATCCGAA | 0.406 ± 0.0054 E-score |
| AATCTGCC | 0.34 ± 0.133 E-score |
| AATCATAC | 0.263 ± 0.039 E-score |
| AATCAGTA | 0.268 ± 0.0701 E-score |
| ATGATTAC | 0.302 ± 0.0176 E-score |
| ATAGGAAT | 0.275 ± 0.0501 E-score |

| Sequence | binding signal |
| --- | --- |
| AATCGAGA | 0.293 ± 0.0295 E-score |
| CAGAATCG | 0.33 ± 0.0217 E-score |
| AAATCTCT | 0.392 ± 0.0226 E-score |
| AAATCTAA | 0.4499 ± 0.000584 E-score |
| AAATTACG | 0.317 ± 0.00783 E-score |
| AAATTTAT | 0.22 ± 0.0544 E-score |
| ATGGAATC | 0.385 ± 0.0354 E-score |
| ATATTCCA | 0.326 ± 0.0114 E-score |
| ATTCTGAC | 0.242 ± 0.101 E-score |
| ACAATCAG | 0.237 ± 0.0723 E-score |
| ATATCGGA | 0.369 ± 0.015 E-score |
| ATATTGGA | 0.241 ± 0.0475 E-score |
| CAAATCCG | 0.389 ± 0.00882 E-score |
| ATTTGCGA | 0.294 ± 0.051 E-score |
| AGCGAAAT | 0.343 ± 0.064 E-score |
| ATCCGCCA | 0.254 ± 0.0406 E-score |
| AGAAATCC | 0.464 ± 0.00886 E-score |
| AATCCGTC | 0.39 ± 0.0333 E-score |
| ACAAAATC | 0.4578 ± 0.00327 E-score |
| AAAATAAT | 0.205 ± 0.0493 E-score |
| ATATCCTG | 0.373 ± 0.0434 E-score |
| ATATTTTA | 0.311 ± 0.0242 E-score |
| ATCCGCGC | 0.215 ± 0.0363 E-score |
| ATCTAACC | 0.266 ± 0.0179 E-score |
| AATCGTGC | 0.299 ± 0.027 E-score |

| Sequence | binding signal |
| --- | --- |
| AATCCCGA | 0.358 ± 0.0612 E-score |
| AATCTTCC | 0.361 ± 0.0433 E-score |
| AGTGGATA | 0.257 ± 0.0756 E-score |
| AGAATTCT | 0.299 ± 0.0757 E-score |
| ATTTTGCA | 0.238 ± 0.0203 E-score |
| AATCAACG | 0.247 ± 0.00961 E-score |
| AAATAAAG | 0.202 ± 0.0801 E-score |
| ATAGCAAT | 0.321 ± 0.015 E-score |
| AGTGTAAT | 0.362 ± 0.0129 E-score |
| ATTATCCG | 0.279 ± 0.01 E-score |
| AGGATCGC | 0.357 ± 0.0151 E-score |
| AATGATTC | 0.22 ± 0.0193 E-score |
| AGATTCCG | 0.4631 ± 0.000925 E-score |
| CACAAATC | 0.274 ± 0.0179 E-score |
| AACAATCC | 0.244 ± 0.0442 E-score |
| AGAGGAAT | 0.21 ± 0.0368 E-score |
| AATGAAAT | 0.236 ± 0.00744 E-score |
| CAAATCTG | 0.43 ± 0.00733 E-score |
| ACCCAGAT | 0.247 ± 0.0788 E-score |
| ATCTTTAG | 0.26 ± 0.0391 E-score |
| AATGCAAT | 0.303 ± 0.0228 E-score |
| AATTCTCA | 0.243 ± 0.0881 E-score |
| ACAGATTG | 0.359 ± 0.0598 E-score |
| AAATTATA | 0.256 ± 0.00661 E-score |
| ATCTATAG | 0.288 ± 0.0139 E-score |

| Sequence | binding signal |
| --- | --- |
| AAAAAATT | 0.204 ± 0.0566 E-score |
| AGAGATTA | 0.298 ± 0.025 E-score |
| AGTGCGAT | 0.313 ± 0.00866 E-score |
| ACATAATC | 0.327 ± 0.0217 E-score |
| ATCTCTGG | 0.205 ± 0.0181 E-score |
| AATCCTAC | 0.3426 ± 0.00211 E-score |
| AAATCTGT | 0.446 ± 0.00579 E-score |
| AGATATAG | 0.225 ± 0.0489 E-score |
| ATATGAAG | 0.207 ± 0.0492 E-score |
| ATTTATAA | 0.229 ± 0.0487 E-score |
| AATCCGTA | 0.337 ± 0.0439 E-score |
| ATCGAATA | 0.235 ± 0.0136 E-score |
| AATCAAAC | 0.25 ± 0.0482 E-score |
| ATTCTCCA | 0.31 ± 0.0567 E-score |
| ATCCTCGC | 0.205 ± 0.0887 E-score |
| AAGGAAAT | 0.3484 ± 0.000416 E-score |
| AATGAGAT | 0.312 ± 0.0605 E-score |
| ATGGTATC | 0.2 ± 0.0619 E-score |
| AACATAAT | 0.233 ± 0.0831 E-score |
| AGATTTAA | 0.269 ± 0.0136 E-score |
| ACAAAATA | 0.293 ± 0.102 E-score |
| ATCATAGA | 0.214 ± 0.00111 E-score |
| ATGATTCC | 0.306 ± 0.0505 E-score |
| AAATCATG | 0.332 ± 0.0128 E-score |
| ATTACAAC | 0.257 ± 0.0217 E-score |

| Sequence | binding signal |
| --- | --- |
| ATCATATC | 0.329 ± 0.0297 E-score |
| ATACTCCA | 0.208 ± 0.0394 E-score |
| ACACAAAT | 0.204 ± 0.00827 E-score |
| ATATCCAG | 0.3945 ± 0.00384 E-score |
| AATCGCAC | 0.296 ± 0.0196 E-score |
| ATCCGGAG | 0.233 ± 0.0472 E-score |
| ATTGCGTC | 0.2709 ± 0.000439 E-score |
| AAATTTTC | 0.273 ± 0.00676 E-score |
| ACGATTAC | 0.407 ± 0.0433 E-score |
| ATAATCAG | 0.222 ± 0.0278 E-score |
| AATCCCAA | 0.367 ± 0.00919 E-score |
| ATTTAAGA | 0.236 ± 0.0208 E-score |
| AATATATG | 0.252 ± 0.0059 E-score |
| AGAGATAT | 0.391 ± 0.0365 E-score |
| AGGATATC | 0.469 ± 0.00696 E-score |
| ATTTCAGA | 0.265 ± 0.0287 E-score |
| AGATTATG | 0.35 ± 0.0249 E-score |
| ATTCTGTG | 0.25 ± 0.0953 E-score |
| ATCTCCTA | 0.337 ± 0.0176 E-score |
| ATTTTCGA | 0.266 ± 0.0802 E-score |
| AATCTCCG | 0.437 ± 0.00941 E-score |
| ATCTGTCG | 0.268 ± 0.0941 E-score |
| CAATCTGA | 0.375 ± 0.0502 E-score |
| ATATCGGG | 0.343 ± 0.0169 E-score |
| AAACAGAT | 0.229 ± 0.0973 E-score |

| Sequence | binding signal |
| --- | --- |
| ATCTAGAT | 0.398 ± 0.0867 E-score |
| AATCATAT | 0.28 ± 0.0597 E-score |
| ACAAATAA | 0.23 ± 0.0836 E-score |
| ATTCTGTA | 0.271 ± 0.104 E-score |
| ATGATCGC | 0.232 ± 0.0162 E-score |
| CAATCCTA | 0.288 ± 0.0058 E-score |
| AATCTAGA | 0.452 ± 0.018 E-score |
| ATACTCAT | 0.264 ± 0.0418 E-score |
| AGCAATCG | 0.308 ± 0.0291 E-score |
| AGCGCGAT | 0.325 ± 0.0563 E-score |
| AATCGGAT | 0.357 ± 0.0422 E-score |
| ATCTCTCA | 0.295 ± 0.0129 E-score |
| AATCGACG | 0.243 ± 0.0212 E-score |
| ATCTCGAA | 0.367 ± 0.06 E-score |
| ATCCAATC | 0.254 ± 0.066 E-score |
| AAATTACC | 0.252 ± 0.0504 E-score |
| AAAATTTA | 0.248 ± 0.0263 E-score |
| AATCCAGT | 0.398 ± 0.00993 E-score |
| CAATTCCC | 0.217 ± 0.0511 E-score |
| AAATCCAA | 0.426 ± 0.042 E-score |
| AATATTCT | 0.313 ± 0.0605 E-score |
| AATCCATT | 0.38 ± 0.039 E-score |
